Measured values from the supplement of paper PMC9262897, “Low-cost anti-mycobacterial drug discovery using engineered E. coli” (Nature Communications, 2022).
Counter-ions that a name gives are not always drawn. ± gives the standard deviation of the averaged measurements.

Tests used:
Assay in all cases: growth (OD600 after 10 h); higher = more growth (less inhibition)
[1] = system: E. coli TESEC Alr+ wild-type control; settings: compound 0.1 mM; raw OD600 reference: median of DMSO wells 0.241, cell-free background 0.041
Description: (§1)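 TESEC Mtb Alr E. coli, or the Alr+ wild-type control, in 384-well plates with Prestwick library compounds at 0.1 mM and 1% DMSO, across arabinose induction levels of 1E3 to 1E7 nM. Growth is read as OD600 after 10 h at 37 °C in triplicate biological replicates.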

E. coli TESEC Mtb Alr [2] = settings: compound 0.1 mM
Description: as §1

E. coli TESEC Mtb Asd = settings: compound 0.1 mM
Description: (§2)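 TESEC E. coli strains in which the native enzyme is deleted and replaced by arabinose-inducible Mtb Asd, DapB, CysH or TrpD, each grown in its selective medium. Strains were screened against the Prestwick library at 0.1 mM and 1% DMSO in 384-well format at low and high arabinose induction. Growth is read as OD600 after 10 h in triplicate.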

E. coli TESEC Mtb DapB = settings: compound 0.1 mM
Description: as §2

E. coli TESEC Mtb Alr [3] = settings: compound 0.1 mM; remark: listed apart in the source
Description: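 TESEC Mtb Alr E. coli (ΔaraC ΔtolC ΔentC Δalr ΔdadX, arabinose-inducible Mtb Alr) or the Alr+ wild-type control strain, grown in defined M9-fructose medium without D-alanine in 96-well plates with Prestwick library compounds at 0.1 mM and 1% DMSO. Low Alr induction is 0.1 µM arabinose and high induction is 10 mM arabinose.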

[4] = arabinose 1000 nM, raw OD600 reference: median of DMSO wells 0.294, cell-free background 0.041
[5] = arabinose 10000 nM, raw OD600 reference: median of DMSO wells 0.264, cell-free background 0.041
[6] = arabinose 100000 nM, raw OD600 reference: median of DMSO wells 0.201, cell-free background 0.041
[7] = arabinose 1000000 nM, raw OD600 reference: median of DMSO wells 0.193, cell-free background 0.041
[8] = arabinose 10000000 nM, raw OD600 reference: median of DMSO wells 0.146, cell-free background 0.041
[9] = arabinose induction (level): High, raw OD600 reference: median of DMSO wells 0.331, cell-free background 0.041
[10] = arabinose induction (level): Low, raw OD600 reference: median of DMSO wells 0.417, cell-free background 0.041
[11] = arabinose induction (level): High, raw OD600 reference: median of DMSO wells […], cell-free background 0.041
[12] = arabinose induction (level): Low, raw OD600 reference: median of DMSO wells 0.227, cell-free background 0.041
[13] = arabinose 100 nM, raw OD600 reference: median of DMSO wells 0.413, cell-free background 0.052
[14] = arabinose 10000000 nM, raw OD600 reference: median of DMSO wells […], cell-free background 0.052

Row | Compound | growth [1] | growth (E. coli TESEC Mtb Alr [2]; [4]) | growth (E. coli TESEC Mtb Alr [2]; [5]) | growth (E. coli TESEC Mtb Alr [2]; [6]) | growth (E. coli TESEC Mtb Alr [2]; [7]) | growth (E. coli TESEC Mtb Alr [2]; [8]) | growth (E. coli TESEC Mtb Asd; [9]) | growth (E. coli TESEC Mtb Asd; [10]) | growth (E. coli TESEC Mtb DapB; [11]) | growth (E. coli TESEC Mtb DapB; [12]) | growth (E. coli TESEC Mtb Alr [3]; [13]) | growth (E. coli TESEC Mtb Alr [3]; [14])
1 | NC[C@@H]1O[C@H](O[C@H]2[C@@H](O)[C@H](O[C@@H]3[C@@H](O)[C@H](N)C[C@H](N)[C@H]3O[C@H]3O[C@H](CO)[C@@H](O)[C@H](O)[C@H]3N)O[C@@H]2CO)[C@H](N)[C@@H](O)[C@@H]1O [Paromomycin sulfate] | 0.251 ± 0.0064 | 0.327 ± 0.0078 | 0.275 ± 0.0073 | 0.19 ± 0.0041 | 0.19 ± 0.013 | 0.163 ± 0.0039 | 0.496 ± 0.0058 | 0.447 ± 0.027 | 0.195 ± 0.0097 | 0.26 ± 0.034 | 0.405 ± 0.014 | 0.333 ± 0.0043
2 | NC(=O)c1ncn([C@@H]2O[C@H](CO)[C@@H](O)[C@H]2O)n1 [Ribavirin] | 0.17 ± 0.02 | 0.0986 ± 0.0022 | 0.0798 ± 0.0011 | 0.117 ± 0.0028 | 0.0816 ± 0.0003 | 0.106 ± 0.0017 | 0.404 ± 0.036 | 0.426 ± 0.071 | 0.196 ± 0.021 | 0.203 ± 0.025 | 0.415 ± 0.046 | 0.24 ± 0.021
3 | CO[C@H]1/C=C/O[C@@]2(C)Oc3c(C)c(O)c4c(O)c(c5c(nc6cc(C)ccn65)c4c3C2=O)NC(=O)/C(C)=C\C=C\[C@H](C)[C@H](O)[C@@H](C)[C@@H](O)[C@@H](C)[C@H](OC(C)=O)[C@@H]1C [Rifaximin] | 0.044 ± 0.0038 | 0.0438 ± 0.0029 | 0.0409 ± 0.0005 | 0.0411 ± 0.00017 | 0.0418 ± 0.0021 | 0.0439 ± 0.0024 | 0.0569 ± 0.001 | 0.054 ± 0.0016 | 0.103 ± 0.089 | 0.0515 ± 0.0028 | 0.05527 ± 0.00047 | 0.0526 ± 0.00044
4 | CC1=C(CC(=O)O)c2cc(F)ccc2/C1=C\c1ccc([S+](C)[O-])cc1 (centres undefined) [Sulindac] | 0.166 ± 0.0055 | 0.206 ± 0.0077 | 0.181 ± 0.0019 | 0.125 ± 0.0091 | 0.0898 ± 0.0021 | 0.103 ± 0.0038 | 0.151 ± 0.018 | 0.243 ± 0.012 | 0.151 ± 0.013 | 0.196 ± 0.054 | 0.364 ± 0.063 | 0.11 ± 0.01
5 | COc1cc([C@@H]2c3cc4c(cc3[C@@H](O[C@@H]3O[C@@H]5CO[C@@H](C)O[C@H]5[C@H](O)[C@H]3O)[C@H]3COC(=O)[C@H]23)OCO4)cc(OC)c1O [Etoposide] | 0.0715 ± 0.0031 | 0.0527 ± 0.0019 | 0.04273 ± 0.00025 | 0.0604 ± 0.0031 | 0.0501 ± 0.00056 | 0.1106 ± 0.0011 | 0.112 ± 0.015 | 0.0831 ± 0.013 | 0.113 ± 0.0098 | 0.0846 ± 0.011 | 0.129 ± 0.02 | 0.0985 ± 0.018
6 | CC(=O)O[C@]1(C(C)=O)CC[C@H]2[C@@H]3C=C(Cl)C4=CC(=O)[C@@H]5C[C@@H]5[C@]4(C)[C@H]3CC[C@@]21C [Cyproterone acetate] | 0.1672 ± 0.001 | 0.168 ± 0.0067 | 0.125 ± 0.027 | 0.122 ± 0.0081 | 0.0693 ± 0.0035 | 0.0975 ± 0.0046 | 0.111 ± 0.041 | 0.109 ± 0.0055 | 0.135 ± 0.01 | 0.131 ± 0.011 | 0.385 ± 0.035 | 0.0934 ± 0.024
7 | CC(C)(C(=O)O)c1ccc(C(O)CCCN2CCC(C(O)(c3ccccc3)c3ccccc3)CC2)cc1 (centres undefined) [Fexofenadine HCl] | 0.228 ± 0.0075 | 0.314 ± 0.0088 | 0.285 ± 0.0078 | 0.212 ± 0.017 | 0.184 ± 0.011 | 0.157 ± 0.0041 | 0.235 ± 0.015 | 0.348 ± 0.069 | 0.201 ± 0.025 | 0.266 ± 0.036 | 0.431 ± 0.0065 | 0.309 ± 0.013
8 | Cc1noc(NS(=O)(=O)c2ccc(N)cc2)c1C [Sulfisoxazole] | 0.248 ± 0.0068 | 0.274 ± 0.021 | 0.203 ± 0.0055 | 0.213 ± 0.042 | 0.12 ± 0.0019 | 0.149 ± 0.0027 | 0.308 ± 0.035 | 0.386 ± 0.073 | 0.19 ± 0.0067 | 0.205 ± 0.022 | 0.424 ± 0.012 | 0.313 ± 0.019
9 | CN(C)CCC(c1ccc(Cl)cc1)c1ccccn1 (centres undefined) [Chlorpheniramine maleate] | 0.22 ± 0.0024 | 0.264 ± 0.022 | 0.259 ± 0.0028 | 0.18 ± 0.018 | 0.162 ± 0.0019 | 0.135 ± 0.0055 | 0.291 ± 0.091 | 0.399 ± 0.061 | 0.187 ± 0.012 | 0.23 ± 0.0095 | 0.4277 ± 0.0018 | 0.325 ± 0.01
10 | CC(c1cc2ccccc2s1)N(O)C(N)=O (centres undefined) [Zileuton] | 0.229 ± 0.004 | 0.295 ± 0.021 | 0.254 ± 0.011 | 0.223 ± 0.018 | 0.183 ± 0.0054 | 0.151 ± 0.0028 | 0.338 ± 0.022 | 0.352 ± 0.012 | 0.216 ± 0.029 | 0.216 ± 0.017 | 0.403 ± 0.0065 | 0.3407 ± 0.00091
11 | C=C1c2cccc(O)c2C(O)=C2C(=O)[C@]3(O)C(O)=C(C(N)=O)C(=O)[C@@H](N(C)C)[C@@H]3[C@@H](O)[C@H]12 [Methacycline hydrochloride] | 0.0468 ± 0.0013 | 0.0453 ± 0.00098 | 0.0468 ± 0.0019 | 0.0492 ± 0.0052 | 0.0489 ± 0.0047 | 0.0481 ± 0.0026 | 0.05743 ± 0.00057 | 0.0548 ± 0.0016 | 0.0592 ± 0.0012 | 0.0603 ± 0.0025 | 0.0587 ± 0.0009 | 0.066 ± 0.0023
12 | NS(=O)(=O)c1cc2c(cc1Cl)NCNS2(=O)=O [Hydrochlorothiazide] | 0.245 ± 0.0063 | 0.282 ± 0.019 | 0.255 ± 0.006 | 0.234 ± 0.011 | 0.166 ± 0.0054 | 0.14 ± 0.0039 | 0.367 ± 0.053 | 0.408 ± 0.031 | 0.201 ± 0.013 | 0.244 ± 0.027 | 0.41 ± 0.014 | 0.367 ± 0.019
13 | Nc1ccc(S(N)(=O)=O)cc1 [Sulfanilamide] | 0.249 ± 0.008 | 0.302 ± 0.011 | 0.2715 ± 0.0023 | 0.248 ± 0.014 | 0.205 ± 0.0051 | 0.142 ± 0.0052 | 0.318 ± 0.027 | 0.446 ± 0.0081 | 0.217 ± 0.022 | 0.263 ± 0.038 | 0.388 ± 0.033 | 0.386 ± 0.0053
14 | Clc1ccc(CSC(Cn2ccnc2)c2ccc(Cl)cc2Cl)cc1 (centres undefined) [Sulconazole nitrate] | 0.0579 ± 0.0028 | 0.0534 ± 0.0013 | 0.0668 ± 0.0017 | 0.0542 ± 0.00071 | 0.0669 ± 0.0011 | 0.0556 ± 0.0041 | 0.0615 ± 0.0029 | 0.0557 ± 0.0015 | 0.0605 ± 0.00098 | 0.0607 ± 0.0018 | 0.0787 ± 0.039 | 0.0898 ± 0.0077
15 | O=C(O)/C=C/c1ccc(Cn2ccnc2)cc1 [Ozagrel hydrochloride] | 0.229 ± 0.006 | 0.268 ± 0.019 | 0.263 ± 0.0041 | 0.197 ± 0.025 | 0.179 ± 0.0082 | 0.143 ± 0.0023 | 0.248 ± 0.03 | 0.422 ± 0.035 | 0.176 ± 0.0061 | 0.207 ± 0.023 | 0.397 ± 0.017 | 0.372 ± 0.014
16 | CC(C)(Oc1ccc(C2CC2(Cl)Cl)cc1)C(=O)O (centres undefined) [Ciprofibrate] | 0.205 ± 0.046 | 0.263 ± 0.0056 | 0.273 ± 0.0078 | 0.154 ± 0.004 | 0.187 ± 0.016 | 0.123 ± 0.0026 | 0.26 ± 0.032 | 0.303 ± 0.051 | 0.203 ± 0.018 | 0.207 ± 0.012 | 0.43 ± 0.0055 | 0.312 ± 0.016
17 | OC(CCN1CCCCC1)(c1ccccc1)C1CC2C=CC1C2 (centres undefined) [Biperiden hydrochloride] | 0.23 ± 0.031 | 0.284 ± 0.0095 | 0.275 ± 0.0046 | 0.226 ± 0.03 | 0.155 ± 0.0033 | 0.154 ± 0.0039 | 0.194 ± 0.045 | 0.38 ± 0.094 | 0.159 ± 0.012 | 0.174 ± 0.016 | 0.415 ± 0.011 | 0.359 ± 0.035
